# Among all 5,500 compounds or so, about 2,000 (36%) were called active. Another 18% or so got no clear call; they are omitted. The list shows a part of the results. A number with no mark means an inactive call. Cut-off read from the data, not from the text of the source: active = normalized growth mostly below about 0.91 (no sharp cut-off); inconclusive = no clear call, values can overlap the other calls; inactive = mostly above about 0.92.
# Assay: chemical genetic growth profiling, strain panel (AID 1159580);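 note: tested at 20 µM; growth read once vehicle control cultures reached saturation at 30 °C; 1 = growth at the plate median or of vehicle wells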
# Conditions: growth OD
compound,measurement,setting,value
CC[C@@H](C(=O)[C@@H](C)[C@@H](O)[C@H](C)[C@@H]1O[C@@H]([C@@H](CC)C(=O)O)CC[C@@H]1C)[C@H]1OC2(C=C[C@@H](O)[C@]3(CC[C@@](C)([C@H]4CC[C@](O)(CC)[C@H](C)O4)O3)O2)[C@H](C)C[C@@H]1C (some centres undefined),normalized growth,"S. cerevisiae deletion strains, locus YJR066W, strain TOR1, stronger effect = lower value",0.237 (active)
same,normalized growth,"S. cerevisiae deletion strains, locus YKL009W, strain mrt4, stronger effect = lower value",0.934
same,normalized growth,"S. cerevisiae deletion strains, locus YKL068W, stronger effect = lower value",1.02
same,normalized growth,"S. cerevisiae deletion strains, locus YKL085W, strain MDH1 (second series), stronger effect = lower value",0.812 (active)
same,normalized growth,"S. cerevisiae deletion strains, locus YKL085W, strain MDH1, stronger effect = lower value",0.812 (active)
same,normalized growth,"S. cerevisiae deletion strains, locus YKL160W, strain elf1, stronger effect = lower value",0.879 (active)
same,normalized growth,"S. cerevisiae deletion strains, locus YKL190W, strain CNB1, stronger effect = lower value",0.925
same,normalized growth,"S. cerevisiae deletion strains, locus YKR001C, strain vps1, stronger effect = lower value",0.108 (active)
same,normalized growth,"S. cerevisiae deletion strains, locus YKR026C, strain gcn3, stronger effect = lower value",0.933
same,normalized growth,"S. cerevisiae deletion strains, locus YKR091W, strain srl3, stronger effect = lower value",0.937
same,normalized growth,"S. cerevisiae deletion strains, locus YLL001W, strain dnm1, stronger effect = lower value",0.833 (active)
same,normalized growth,"S. cerevisiae deletion strains, locus YLL026W, stronger effect = lower value",0.892 (active)
same,normalized growth,"S. cerevisiae deletion strains, locus YLL041C, strain sdh2, stronger effect = lower value",0.926 (active)
same,normalized growth,"S. cerevisiae deletion strains, locus YLR027C, strain aat2, stronger effect = lower value",0.858 (active)
same,normalized growth,"S. cerevisiae deletion strains, locus YLR039C, strain RIC1, stronger effect = lower value",0.294 (active)
same,normalized growth,"S. cerevisiae deletion strains, locus YLR058C, strain SHM2, stronger effect = lower value",0.935
same,normalized growth,"S. cerevisiae deletion strains, locus YLR102C, strain apc9, stronger effect = lower value",0.905 (active)
same,normalized growth,"S. cerevisiae deletion strains, locus YLR113W, strain HOG1, stronger effect = lower value",0.176 (active)
same,normalized growth,"S. cerevisiae deletion strains, locus YLR221C, strain rsa3, stronger effect = lower value",0.856 (active)
same,normalized growth,"S. cerevisiae deletion strains, locus YLR258W, strain gsy2, stronger effect = lower value",0.842 (active)
same,normalized growth,"S. cerevisiae deletion strains, locus YLR262C, strain YPT6 (second series), stronger effect = lower value",0.662 (active)
same,normalized growth,"S. cerevisiae deletion strains, locus YLR262C, strain YPT6, stronger effect = lower value",0.183 (active)
same,normalized growth,"S. cerevisiae deletion strains, locus YLR268W, strain sec22, stronger effect = lower value",0.843 (active)
same,normalized growth,"S. cerevisiae deletion strains, locus YLR320W, strain mms22, stronger effect = lower value",0.928
same,normalized growth,"S. cerevisiae deletion strains, locus YLR330W, strain CHS5, stronger effect = lower value",0.927
same,normalized growth,"S. cerevisiae deletion strains, locus YLR342W, strain FKS1 (second series), stronger effect = lower value",0.821
same,normalized growth,"S. cerevisiae deletion strains, locus YLR342W, strain FKS1, stronger effect = lower value",0.852 (active)
same,normalized growth,"S. cerevisiae deletion strains, locus YLR357W, strain rsc2, stronger effect = lower value",0.988
same,normalized growth,"S. cerevisiae deletion strains, locus YLR370C, strain arc18, stronger effect = lower value",0.608 (active)
same,normalized growth,"S. cerevisiae deletion strains, locus YLR371W, strain rom2, stronger effect = lower value",0.624 (active)
same,normalized growth,"S. cerevisiae deletion strains, locus YLR384C, strain iki3, stronger effect = lower value",0.954
same,normalized growth,"S. cerevisiae deletion strains, locus YLR418C, strain cdc73, stronger effect = lower value",0.681 (active)
same,normalized growth,"S. cerevisiae deletion strains, locus YML016C, strain PPZ1, stronger effect = lower value",0.978
same,normalized growth,"S. cerevisiae deletion strains, locus YML032C, strain rad52, stronger effect = lower value",0.882 (active)
same,normalized growth,"S. cerevisiae deletion strains, locus YML120C, strain ndi1, stronger effect = lower value",0.847 (active)
same,normalized growth,"S. cerevisiae deletion strains, locus YML124C, strain tub3, stronger effect = lower value",0.887 (active)
same,normalized growth,"S. cerevisiae deletion strains, locus YMR058W, strain fet3, stronger effect = lower value",0.908
same,normalized growth,"S. cerevisiae deletion strains, locus YMR078C, strain ctf18, stronger effect = lower value",0.937
same,normalized growth,"S. cerevisiae deletion strains, locus YMR125W, strain sto1, stronger effect = lower value",0.932
same,normalized growth,"S. cerevisiae deletion strains, locus YMR129W, stronger effect = lower value",0.937
same,normalized growth,"S. cerevisiae deletion strains, locus YMR205C, strain PFK2, stronger effect = lower value",0.79 (active)
same,normalized growth,"S. cerevisiae deletion strains, locus YMR223W, strain ubp8, stronger effect = lower value",0.838 (active)
same,normalized growth,"S. cerevisiae deletion strains, locus YMR231W, strain pep5, stronger effect = lower value",0.0726 (active)
same,normalized growth,"S. cerevisiae deletion strains, locus YMR307W, strain GAS1, stronger effect = lower value",0.801
same,normalized growth,"S. cerevisiae deletion strains, locus YNL067W, strain RPL9B, stronger effect = lower value",0.963
same,normalized growth,"S. cerevisiae deletion strains, locus YNL071W, strain lat1, stronger effect = lower value",0.96
same,normalized growth,"S. cerevisiae deletion strains, locus YNL128W, strain TEP1, stronger effect = lower value",0.969
same,normalized growth,"S. cerevisiae deletion strains, locus YNL153C, strain GIM3, stronger effect = lower value",0.911
same,normalized growth,"S. cerevisiae deletion strains, locus YNL183C, strain NPR1, stronger effect = lower value",0.143 (active)
same,normalized growth,"S. cerevisiae deletion strains, locus YNL209W, strain ssb2, stronger effect = lower value",0.916 (active)
same,normalized growth,"S. cerevisiae deletion strains, locus YNL233W, strain BNI4, stronger effect = lower value",0.861 (active)
same,normalized growth,"S. cerevisiae deletion strains, locus YNL248C, strain rpa49, stronger effect = lower value",0.95
same,normalized growth,"S. cerevisiae deletion strains, locus YNL250W, strain rad50, stronger effect = lower value",0.868 (active)
same,normalized growth,"S. cerevisiae deletion strains, locus YNL271C, strain bni1, stronger effect = lower value",0.814 (active)
same,normalized growth,"S. cerevisiae deletion strains, locus YNL298W, strain CLA4, stronger effect = lower value",0.439 (active)
same,normalized growth,"S. cerevisiae deletion strains, locus YNL307C, strain MCK1, stronger effect = lower value",0.862 (active)
same,normalized growth,"S. cerevisiae deletion strains, locus YNL322C, strain KRE1 (second series), stronger effect = lower value",0.963
same,normalized growth,"S. cerevisiae deletion strains, locus YNR049C, strain mso1, stronger effect = lower value",0.923
same,normalized growth,"S. cerevisiae deletion strains, locus YNR052C, strain pop2, stronger effect = lower value",0.735 (active)
same,normalized growth,"S. cerevisiae deletion strains, locus YOL006C, strain TOP1, stronger effect = lower value",0.192 (active)
same,normalized growth,"S. cerevisiae deletion strains, locus YOL012C, strain htz1",1.26
same,normalized growth,"S. cerevisiae deletion strains, locus YOL147C, strain pex11, stronger effect = lower value",0.884 (active)
same,normalized growth,"S. cerevisiae deletion strains, locus YOR001W, strain rrp6, stronger effect = lower value",0.909
same,normalized growth,"S. cerevisiae deletion strains, locus YOR061W, strain CKA2, stronger effect = lower value",0.642 (active)
same,normalized growth,"S. cerevisiae deletion strains, locus YOR069W, strain VPS5, stronger effect = lower value",0.797 (active)
same,normalized growth,"S. cerevisiae deletion strains, locus YOR070C, strain gyp1, stronger effect = lower value",0.9 (active)
same,normalized growth,"S. cerevisiae deletion strains, locus YOR080W, strain dia2, stronger effect = lower value",0.961
same,normalized growth,"S. cerevisiae deletion strains, locus YOR083W, strain WHI5, stronger effect = lower value",0.855 (active)
same,normalized growth,"S. cerevisiae deletion strains, locus YOR106W, strain vam3, stronger effect = lower value",0.0692 (active)
same,normalized growth,"S. cerevisiae deletion strains, locus YOR136W, strain idh2, stronger effect = lower value",0.905 (active)
same,normalized growth,"S. cerevisiae deletion strains, locus YOR144C, strain elg1, stronger effect = lower value",0.885 (active)
same,normalized growth,"S. cerevisiae deletion strains, locus YOR184W, strain ser1, stronger effect = lower value",0.892
same,normalized growth,"S. cerevisiae deletion strains, locus YOR231W, strain MKK1, stronger effect = lower value",0.201 (active)
same,normalized growth,"S. cerevisiae deletion strains, locus YOR265W, strain rbl2, stronger effect = lower value",0.897 (active)
same,normalized growth,"S. cerevisiae deletion strains, locus YOR270C, strain vph1, stronger effect = lower value",0.287 (active)
same,normalized growth,"S. cerevisiae deletion strains, locus YOR290C, strain snf2, stronger effect = lower value",0.863 (active)
same,normalized growth,"S. cerevisiae deletion strains, locus YOR316C, strain cot1, stronger effect = lower value",0.908 (active)
same,normalized growth,"S. cerevisiae deletion strains, locus YPL051W, strain arl3, stronger effect = lower value",0.721 (active)
same,normalized growth,"S. cerevisiae deletion strains, locus YPL055C, strain LGE1, stronger effect = lower value",0.934
same,normalized growth,"S. cerevisiae deletion strains, locus YPL078C, strain atp4, stronger effect = lower value",0.939
same,normalized growth,"S. cerevisiae deletion strains, locus YPL106C, strain sse1, stronger effect = lower value",0.932
same,normalized growth,"S. cerevisiae deletion strains, locus YPL240C, strain hsp82, stronger effect = lower value",0.922 (active)
same,normalized growth,"S. cerevisiae deletion strains, locus YPL256C, strain CLN2, stronger effect = lower value",0.265 (active)
same,normalized growth,"S. cerevisiae deletion strains, locus YPR119W, strain clb2, stronger effect = lower value",0.92 (active)
same,normalized growth,"S. cerevisiae deletion strains, locus YPR141C, strain kar3, stronger effect = lower value",1
same,normalized growth,"S. cerevisiae deletion strains, locus YPR163C, strain tif3, stronger effect = lower value",0.538 (active)
same,normalized growth,"S. cerevisiae deletion strains, locus YPR167C, strain met16, stronger effect = lower value",0.865 (active)
same,normalized growth,"S. cerevisiae deletion strains, strain wtn01, stronger effect = lower value",0.815 (active)
same,normalized growth,"S. cerevisiae strains, strain wild type, stronger effect = lower value",0.925

# Source: PubChem BioAssay AID1159580 (chemical genetic matrix, 2015)
